Screening results deposited in PubChem BioAssay by NMMLSC.
Autofluor counter – counter-screen for toxin protease inhibitors: compound fluorescence | compound autofluorescence counterscreen, microsphere flow cytometry; stronger effect = higher value | fluorescence intensity (concentration not given with the values) | hit rate 3.1% among 360,000; in the data active = fluorescence intensity above about 16000; inconclusive = no clear call, values can overlap the other calls
BoNT F protease – inhibitors of Botulinum neurotoxin F light chain protease. Multiplex microsphere protease cleavage assay, flow cytometry. inhibition, % at 10 µM. hit rate 0.22% among 360,000; in the data active = inhibition above about 35%, passing the limit was not always enough; inconclusive = no clear call, values can overlap the other calls; also: plate controls were buffer without enzyme for full effect and enzyme alone for no effect
Anthrax LF inh2 – inhibitors of Bacillus anthracis lethal factor protease | AID 588501 | hit rate 0.12% among 360,000 | multiplex microsphere protease cleavage assay, LF | inhibition, % at 10 µM; also: plate controls were buffer without enzyme for full effect and enzyme alone for no effect
Target sequence (P15917 whole entry, looked up): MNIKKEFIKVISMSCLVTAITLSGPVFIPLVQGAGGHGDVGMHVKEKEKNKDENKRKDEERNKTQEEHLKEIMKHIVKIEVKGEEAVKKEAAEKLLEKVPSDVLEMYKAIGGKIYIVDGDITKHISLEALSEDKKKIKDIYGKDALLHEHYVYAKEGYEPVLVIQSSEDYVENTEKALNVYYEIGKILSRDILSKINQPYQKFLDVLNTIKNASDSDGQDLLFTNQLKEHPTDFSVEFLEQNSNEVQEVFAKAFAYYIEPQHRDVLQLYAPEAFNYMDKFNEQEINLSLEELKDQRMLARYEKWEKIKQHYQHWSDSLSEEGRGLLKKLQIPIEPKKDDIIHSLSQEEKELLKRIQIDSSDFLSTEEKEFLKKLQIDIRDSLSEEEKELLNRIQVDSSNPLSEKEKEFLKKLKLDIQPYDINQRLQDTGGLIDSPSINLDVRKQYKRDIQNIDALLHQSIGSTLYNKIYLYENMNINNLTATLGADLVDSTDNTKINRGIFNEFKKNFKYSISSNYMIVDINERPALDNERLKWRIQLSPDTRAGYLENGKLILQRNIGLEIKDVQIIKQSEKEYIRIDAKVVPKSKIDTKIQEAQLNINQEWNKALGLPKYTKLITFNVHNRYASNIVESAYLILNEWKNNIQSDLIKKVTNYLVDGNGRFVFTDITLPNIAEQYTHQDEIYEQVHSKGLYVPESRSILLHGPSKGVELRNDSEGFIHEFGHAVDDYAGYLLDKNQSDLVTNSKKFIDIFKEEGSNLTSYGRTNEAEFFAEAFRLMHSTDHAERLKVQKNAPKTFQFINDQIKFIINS
BoNT A protease – inhibitors of Botulinum neurotoxin A light chain protease; multiplex microsphere protease substrate cleavage, flow cytometry; inhibition, % at 10 µM; hit rate 0.17% among 360,000; AID 588499; also: plate controls were buffer without enzyme for full effect and enzyme alone for no effect
An asterisk follows results filed as active. An excerpt weighted towards active compounds, which were near 3.5% of everything screened. Rule as the data show it, unless noted: active = inhibition above about 30%; inconclusive = no clear call, values can overlap the other calls; inactive = below that.

COc1ccc(C)cc1S(=O)(=O)N1c2ccccc2CC1C (centres undefined) was read as Autofluor counter 17618*, BoNT F protease -7, Anthrax LF inh2 0 and BoNT A protease -6.
For CC1Cc2[nH]c(=S)[nH]c(=O)c2C(c2ccc(F)cc2)O1 (centres undefined) the results were Autofluor counter 6093, BoNT F protease -2, Anthrax LF inh2 -4 and BoNT A protease 0.
`Cc1ccc(CNc2ncnc3ccc(-c4ccoc4C)cc23)o1` gave Autofluor counter 2957, BoNT F protease -2, Anthrax LF inh2 -5 and BoNT A protease 0.
For COC(=O)c1c(C)oc2ccc(OC(=O)c3cccs3)cc12 the results were Autofluor counter inconclusive, BoNT F protease 5, Anthrax LF inh2 -4 and BoNT A protease -1.
For O=[N+]([O-])c1ccc(Cl)c(/C=N/n2c(-c3ccncc3)n[nH]c2=S)c1 the results were Autofluor counter 4200, BoNT F protease inconclusive, Anthrax LF inh2 37* and BoNT A protease 4.
CCOc1ccc(OCC)c(NC(=O)CSc2nc3c(c(=O)n(C)c(=O)n3C)n2C(C)C)c1 was read as Autofluor counter 8054, BoNT F protease 1, Anthrax LF inh2 -6 and BoNT A protease 2.
`CCn1ncc(C(=O)Nc2cccc(Cl)c2)c1C` gave Autofluor counter 9792, BoNT F protease -4, Anthrax LF inh2 -5 and BoNT A protease 1.
COc1ccc(S(=O)(=O)NC(=O)C2(C)CCN2C(=O)CCC2CCCC2)cc1OC (centres undefined) was read as Autofluor counter 3794, BoNT F protease 0, Anthrax LF inh2 2 and BoNT A protease 0.
Screening CCOc1ccccc1NC(=O)CN1CCC(NC(=O)c2ccccc2)CC1 returned Autofluor counter 2372, BoNT F protease -7, Anthrax LF inh2 -2 and BoNT A protease 0.
Screening CCOC(=O)N1CCN(Cc2ccccc2F)CC1 returned Autofluor counter 20462*, BoNT F protease 0, Anthrax LF inh2 1 and BoNT A protease -1.
Screening CCNC(=O)c1cc(Br)ccc1Cl returned Autofluor counter 16959*, BoNT F protease 0, Anthrax LF inh2 -1 and BoNT A protease -2.
For CCN1/C(=C\c2ccc3cc(C)ccc3[n+]2CC)Sc2cc(C)c(C)cc21 the results were Autofluor counter 7412, BoNT F protease -82, Anthrax LF inh2 -64 and BoNT A protease 42*.
For COc1ccc(S(=O)(=O)N2CCOCC2)cc1NC(=O)C1CC(=O)N(c2ccc3c(c2)OCCO3)C1 (centres undefined) the results were Autofluor counter 3750, BoNT F protease -6, Anthrax LF inh2 2 and BoNT A protease 1.
COc1cc(/C=C2/C(=N)N3C=CSC3=NC2=O)ccc1OCCCOc1ccccc1C was read as Autofluor counter 4133, BoNT F protease 37*, Anthrax LF inh2 5 and BoNT A protease 5.
`Cc1ccc2c(c1)N(CC(=O)N(Cc1ccc3c(c1)OCO3)CC1CCCO1)C(=O)C(C)O2` (centres undefined) gave Autofluor counter 23947*, BoNT F protease -3, Anthrax LF inh2 1 and BoNT A protease 0.
For Cc1noc(C)c1C(=O)N1CCC2(CC1)OCCO2 the results were Autofluor counter 20724*, BoNT F protease -2, Anthrax LF inh2 -1 and BoNT A protease -2.
Cc1nc(Nc2ccc(O)cc2)c2c3c(sc2n1)CCCC3 was read as Autofluor counter 4313, BoNT F protease 2, Anthrax LF inh2 4 and BoNT A protease 0.
`CC(=O)c1ccccc1NC(=O)CCCNC(=O)c1ccc(Cl)cc1` gave Autofluor counter 4187, BoNT F protease -23, Anthrax LF inh2 1 and BoNT A protease -2.
Clc1ccccc1CSc1cc2c(nn1)-c1ccccc1CC2 was read as Autofluor counter 2802, BoNT F protease -7, Anthrax LF inh2 -1 and BoNT A protease -1.
`CCOc1ccc(OCC)c(NC(=O)C2CCCN(c3ncccn3)C2)c1` (centres undefined) gave Autofluor counter 7567, BoNT F protease -12, Anthrax LF inh2 -6 and BoNT A protease 0.
For c1ccc(Oc2ncnc3sccc23)cc1 the results were Autofluor counter 3990, BoNT F protease 2, Anthrax LF inh2 -2 and BoNT A protease 0.
For O=C(NCc1n[nH]c(=S)n1Cc1ccccc1)c1ccccc1 the results were Autofluor counter 4204, BoNT F protease 2, Anthrax LF inh2 -4 and BoNT A protease 0.
For Nc1c(S(=O)(=O)c2ccccc2)c2nc3ccccc3nc2n1/N=C/c1ccco1 the results were Autofluor counter 19798*, BoNT F protease -1, Anthrax LF inh2 0 and BoNT A protease inconclusive.
`CN(C)S(=O)(=O)N1CCc2ccccc2C1` gave Autofluor counter 24594*, BoNT F protease -6, Anthrax LF inh2 -1 and BoNT A protease -3.
Screening CCc1c(C)nc2ncnn2c1N1CCCC(C(=O)NCc2ccc3c(c2)OCO3)C1 (centres undefined) returned Autofluor counter 22326*, BoNT F protease 2, Anthrax LF inh2 -6 and BoNT A protease 2.
`Cc1ccc(Nc2c3c(nc4ncnn24)CC(C)CC3)cc1` (centres undefined) gave Autofluor counter 3867, BoNT F protease -10, Anthrax LF inh2 0 and BoNT A protease 0.
`CC12CCC(=O)C=C1CCC1C2C(O)CC2(C)C1CCC2(O)C(=O)COC(=O)CCC1CCCC1` (centres undefined) gave Autofluor counter 5829, BoNT F protease -4, Anthrax LF inh2 -3 and BoNT A protease 0.
Screening O=C(Nc1cccc(O)c1)c1ccc(Br)c(S(=O)(=O)N2CCCCC2)c1 returned Autofluor counter 24544*, BoNT F protease -6, Anthrax LF inh2 -3 and BoNT A protease -4.
`CS(=O)(=O)NCCOc1ccc(S(=O)(=O)NCCOc2ccccc2)cc1` gave Autofluor counter 4743, BoNT F protease -6, Anthrax LF inh2 -7 and BoNT A protease -2.
O=C(Nc1cccc(C(F)(F)F)c1)c1csc([C@@H]2O[C@H](CO)[C@@H](O)[C@H]2O)n1 was read as Autofluor counter 2991, BoNT F protease 3, Anthrax LF inh2 1 and BoNT A protease 0.
Screening COc1ccc(OC)c(NC=C2C(=O)OC3(CCCCC3)OC2=O)c1 returned Autofluor counter 18401*, BoNT F protease 14, Anthrax LF inh2 2 and BoNT A protease 10.
O=C(COC(=O)c1ccc(S(=O)(=O)NCc2ccco2)cc1)NC1CCCCCC1 was read as Autofluor counter 9658, BoNT F protease -2, Anthrax LF inh2 -15 and BoNT A protease -1.
COc1ccc(CCNC(=O)C2CCN(Cc3nc(-c4ccc(Cl)cc4)oc3C)CC2)cc1OC was read as Autofluor counter 3492, BoNT F protease -2, Anthrax LF inh2 -9 and BoNT A protease -1.
`CCOc1ccc(NC(=O)CSc2nnc(CCNC(=O)c3ccc(OC)cc3)n2C)cc1` gave Autofluor counter 16470*, BoNT F protease 0, Anthrax LF inh2 2 and BoNT A protease inconclusive.
O=C(NCCc1ccccn1)C1CC(=O)N(Cc2ccccc2Cl)C1 (centres undefined) was read as Autofluor counter 19830*, BoNT F protease 0, Anthrax LF inh2 -2 and BoNT A protease inconclusive.
